KB-V1 MDR tox = KB-V1 MDR subline cytotoxicity | 3.4% of 400,000 active | AID 1347076 | Potency, µM (top dose mostly 46.1 µM), hits mostly cytotoxic | KB-V1 MDR cells viability, CellTiter-Glo, 72 h; further: potency means the concentration at half of the fitted maximal effect; on the % scale 0 is the no-effect control and ±100 the full control effect; nearly all actives have a fitted effect of over 60% in size
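KB-V1 cells (P-gp-expressing MDR subline of KB-3-1) in phenol-red-free DMEM with 10% FBS were exposed to library compounds over a concentration series for 72 h at 37 degrees C. Viability read by CellTiter-Glo luminescence; concentration-effect curves fitted after normalization.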
SW480 rerep = induces DNA re-replication in SW480 colon adenocarcinoma cells. SW480 DNA re-replication, Hoechst DNA content imaging, 48 h. Potency, µM (titrated, usually from 46.1 µM), for inactives: top-dose re-replication activation, usual class: activators. 1.8% of 340,000 active. AID 624297; further: potency means the concentration at half of the fitted maximal effect; % of control where 0% means no effect; nearly all actives have a fitted effect of over 55% in size
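DNA re-replication was detected as more nuclei of elevated Hoechst intensity after 48 hr exposure to compound (23 nL pinned per well of 250 cells).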
IL-1B inflam inh = blocks inflammasome-driven IL-1 beta release; activity change, % at 57.5 µM; THP-1 LPS/ATP IL-1B secretion, AlphaLISA, 16 h; active compounds read low; 4.7% of 360,000 active; AID 743279; in the data active means activity change below about -50%; inconclusive means mostly about -30% to -49%; further: on the % scale 0 is the no-effect control and ±100 the full control effect
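Secreted IL-1B measured by AlphaLISA bead assay after 16 h compound exposure of THP-1 cells; compounds (final up to 57.5 uM) added 1 h before LPS (250 ng/mL) and ATP (1.25 mM) stimulation; lower signal means less secretion.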
KB-3-1 cytotox = kills parental KB-3-1 adenocarcinoma cells; AID 1347075; KB-3-1 viability, CellTiter-Glo ATP luminescence, 72 h; 1.4% of 400,000 active; Potency, µM (series often up to 46.1 µM), most hits filed as cytotoxic; further: potency means the concentration at half of the fitted maximal effect; on the % scale 0 is the no-effect control and ±100 the full control effect; nearly all actives have a fitted effect of over 60% in size
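Screening of KB-3-1 cells (DMEM, 10% FBS, phenol-red free) ran from lowest to highest compound concentration; after 72 h at 37 °C viability was read luminescently and curves fitted.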
MCF10A rerep = inducers of DNA re-replication in MCF 10A breast cells; Potency, µM (highest dose often 46.1 µM), without a hit: top-dose activity, positive = re-replication, most hits filed as activators; 2.9% of 350,000 active; AID 624296; MCF 10A DNA re-replication, Hoechst nuclear intensity, 48 h; further: potency means the concentration at half of the fitted maximal effect; % of control where 0% means no effect; nearly all actives have a fitted effect of over 50% in size
* marks the source's active call; other numbers are inactive results; i = inactive; u = inconclusive; x = no result shown; ! = a repeat was not active; [ ] = dose if it differs, or a comment. Hits are enriched below; roughly 9.9% of the tested compounds scored in any of these assays. Unless noted, the call rests on the fitted dose curve; in most records, active means well fitted curve in the direction sought with a large enough effect; inconclusive means small, poorly fitted or top-dose-only effect, or another doubt; inactive means no such curve, though single readings can be large; an effect the other way counts as inactive or inconclusive.

SMILES	KB-V1 MDR tox	SW480 rerep	IL-1B inflam inh	KB-3-1 cytotox	MCF10A rerep
CCOc1ccc(CC(=O)Nc2c(C(=O)c3ccc(F)cc3)oc3ccc(Cl)cc23)cc1OCC	i	x	x	i	x
CCC(=O)Nc1ccc(N/C(N)=N/c2nc(C)cc(C)n2)cc1	i	0%	u	i	u
Cc1ccc(CNc2ccc([N+](=O)[O-])cc2C(N)=O)cc1	i	-24%	7	i	u
COc1cc(NC(=S)N2CCN(c3ccccn3)CC2)c(OC)cc1Cl	18µM*	-69%	-4	i	-5%
Cc1cc2c(cc1C)-c1nnnn1C(N1CCCC1)C(=O)N2 (centres undefined)	i	x	19	i	x
Nc1nc(SCC(=O)Nc2cccc([N+](=O)[O-])c2)n[nH]1	i	-4%	21	i	-16%
COc1cccc(N2C(=O)CSC23C(=O)N(Cc2ccccc2)c2ccccc23)c1 (centres undefined)	u	x	x	i	x
Cn1c(SCC(=O)NC2CCCC2)nnc1-c1ccccn1	i	-3%	29	i	-8%
COc1ccc(NC(=O)CN2CCN(c3ccccc3F)CC2)c(OC)c1	i	x	x	i	x
CC(C)Oc1ccc(C(=O)N2CCC(c3nc4ccccc4s3)CC2)cc1	i	x	x	i	x
COc1ccc(NC(=O)c2cc(S(=O)(=O)Nc3ccc(OC)cc3)cs2)cc1	21µM*	-13%	-12	i	3%
COc1ccc(/C=C/C(=O)NCC2COc3ccccc3O2)cc1OC (centres undefined)	i	0%	-3	i	-13%
Nc1ccccc1OC1=NS(=O)(=O)c2ccccc21	i	x	x	u	x
CCOc1ccc(NC(=O)CSc2nnc(-c3ccccc3Cl)n2Cc2ccco2)cc1	21µM*	3%	-2	u	2%
CCOc1cc2[nH]c(=S)n(CC3CCCO3)c(=O)c2cc1OCC (centres undefined)	12µM*	0%	u	u	u
Cc1ccnc(NC(=O)c2ccc([N+](=O)[O-])o2)c1	i	5.8µM*	x	u	4.1µM*
COc1ccccc1CNC(=O)COC(=O)c1ccccc1-c1ccccc1	u	0%	-83*	i	0%
CCCOc1ccc(C(=O)Nc2ccc(-c3cc4ccccc4oc3=O)c(C)c2)cc1	u	x	x	10µM*	x
O=C1c2ccccc2-c2c1c1ccccc1c(=O)n2-c1ccccc1	i	1%	-11	i	u
O=C(CSC1=NS(=O)(=O)c2cc(Cl)ccc2N1)c1ccc(Cl)cc1	i	u	49	i	33%
C[C@@H]1CN([C@@H](C)CO)S(=O)(=O)c2ccc(C#CC3CCCCC3)cc2O[C@@H]1CN(C)Cc1cccnc1	u	x	-66*	i	x
CCNc1nc(NCC)nc(SCCOC(=O)c2ccccc2)n1	i	-4%[9.22 µM]	-3	i	-1%
O=C(O)c1cccnc1C(=O)O	i	-12%	2	i	2%
C[C@@]12C(=O)Nc3ccc(Cl)cc3C(=O)N1[C@H]1c3cc(Cl)ccc3OC[C@@H]1[C@@H]2c1ccccc1	i	u	0	i	0%
Cc1c(C(=O)NC2CCN(Cc3ccccc3)C2)oc2c(Cl)cccc12 (centres undefined)	i	u	-88*	i	16µM*
SMILES	KB-V1 MDR tox	SW480 rerep	IL-1B inflam inh	KB-3-1 cytotox	MCF10A rerep
Cc1cc(SCn2nnc3ccccc3c2=O)nc2ccccc12	16µM*	0%	44	i	25%
CCC(NC(=O)c1ccccc1O)c1ccccc1 (centres undefined)	16µM*	-2%	10	i	-2%
COc1ccc(CNCc2cccc(Oc3ccccc3)c2)cc1	u	-2%	-80*	i	3%
CCCCCCCCN1C(=O)[C@H](CC(=O)NCCCOC)C[C@@]2(C(=O)OC)CC(C)(C)CC=C12	i	x	-15	i	x
CCOC(=O)c1ccc(Nc2nc3ccccc3nc2NS(=O)(=O)c2ccc(Cl)cc2)cc1	i	x	x	u	x
Cc1ccc(S(=O)(=O)c2nc(-c3ccccc3Cl)oc2N(C)C)cc1	10µM*	u	34	18µM*	12%
Cc1cccc(-c2nsc(SCC(=O)N3CCCC3)n2)c1	16µM*	-4%	-21	i	6%
CCCCCCN1C[C@H](n2cc(COC(=O)c3ccccc3)nn2)[C@@H](O)C[C@@H]1c1ccc(Cl)cc1	21µM*	x	-14	u	x
COc1ccc(/C=C(/NC(=O)c2ccc([N+](=O)[O-])cc2)C(=O)NCCCN(C)C)cc1	i	-2%	-1	i	1%
O=C1c2cccc3cc([N+](=O)[O-])cc(c23)C(=O)N1/N=C/c1ccc(O)cc1O	i	13µM*	-96*	i	18%
CCCc1cc(=O)[nH]c(SCC(=O)N2N=C(c3ccc(Cl)cc3)CC2c2ccco2)n1 (centres undefined)	21µM*	-8%	u	u	u
CC(NC(=O)c1nn(C)c(=O)c2ccccc12)c1ccccc1 (centres undefined)	21µM*	-7%	18	i	-1%
CCCC(=O)NC(c1ccccc1OC)c1ccc2cccnc2c1O (centres undefined)	u	u	140	u	17%
Cc1nc(C(F)(F)F)c(C(=O)N/N=C(\N)c2ccccn2)s1	u	7.3µM*	47	u	u
Cc1ccc(Nc2nc(N)c3ccccc3n2)cc1C	u	-4%	-97*	i	20%
CN(C)CCNc1ccc(CO)c2sc3ccc(O)cc3c(=O)c12	u	15%	-100*	u	21%
O=C(CCl)Nc1c2c(nn1-c1ccccc1)CSC2	u	u	-96*	u	u
CCn1c(CSc2nc3ccccc3s2)nnc1SCC(=O)NCC(=O)OC	i	-10%	13	i	12%
CN1C(=O)C(C)(C)c2cc(S(=O)(=O)N3CCCC(C(=O)NCc4ccccc4Cl)C3)ccc21 (centres undefined)	u	-2%	2	i	0%
CC(/C=N\NC(=O)CN1CCN(S(=O)(=O)c2ccc(C)cc2)CC1)=C\c1ccccc1	u	x	-19	i	1%
O=C(NNc1ccccc1)c1ccc(Cl)c(Cl)c1	18µM*	1%	-10	i	u
CC(=O)NC(C)(c1ccccc1)c1nc(-c2csc3ccccc23)cs1 (centres undefined)	i	x	-23	i	x
COc1ccccc1N1CCN(C2CCCC(C)C2)CC1 (centres undefined)	i	5%	-17	i	1%
O=S(=O)(Nc1cccc2cccnc12)c1ccc(S(=O)(=O)N2CCCC2)cc1	u	2.9µM*	-71*	i	u
